Seven molecules from ChEMBL document CHEMBL1961873, “Compounds: GSK PKIS; Assays: Nanosyn kinase panel” (2012) can be followed below.

The inhibition is the change of the read-out against control, counted positive when it falls.

Test [1] addresses Glycogen synthase kinase-3 beta (Homo sapiens) (UniProt P49841). To be noted: at 1 µM.
The target in test [2] is Homeodomain-interacting protein kinase 1 (Homo sapiens) (UniProt Q86Z02). To be noted: at 0.1 µM.
Test [3] has the same target. To be noted: at 1 µM.
Test [4] deals with T1, Homeodomain-interacting protein kinase 4 (Homo sapiens) (UniProt Q8NE63).
T1 sequence (whole entry): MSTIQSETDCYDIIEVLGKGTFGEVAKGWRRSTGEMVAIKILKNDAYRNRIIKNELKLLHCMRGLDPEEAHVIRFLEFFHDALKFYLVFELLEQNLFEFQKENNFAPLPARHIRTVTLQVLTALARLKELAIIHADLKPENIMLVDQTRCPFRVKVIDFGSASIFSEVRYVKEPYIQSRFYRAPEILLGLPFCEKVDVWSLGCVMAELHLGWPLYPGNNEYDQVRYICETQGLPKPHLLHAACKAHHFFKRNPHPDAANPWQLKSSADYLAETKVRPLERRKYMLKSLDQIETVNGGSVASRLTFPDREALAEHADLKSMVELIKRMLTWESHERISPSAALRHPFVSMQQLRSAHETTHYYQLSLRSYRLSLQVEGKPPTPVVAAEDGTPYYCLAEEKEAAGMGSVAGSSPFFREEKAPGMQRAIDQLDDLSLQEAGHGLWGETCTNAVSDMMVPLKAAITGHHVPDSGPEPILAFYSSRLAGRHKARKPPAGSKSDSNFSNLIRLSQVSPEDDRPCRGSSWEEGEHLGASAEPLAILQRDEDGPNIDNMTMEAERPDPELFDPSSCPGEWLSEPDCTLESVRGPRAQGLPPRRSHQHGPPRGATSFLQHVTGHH
To be noted: at 0.1 µM.

Test [5] has as its target T1, Homeodomain-interacting protein kinase 4 (Homo sapiens). To be noted: at 1 µM.
The target of test [6] is Mitogen-activated protein kinase 9 (Homo sapiens) (UniProt P45984). The conditions noted are these: at 0.1 µM.
The target is the same in test [7]. To be noted: at 1 µM.
Test [8] has as its target Mitogen-activated protein kinase 1 (Homo sapiens) (UniProt P28482). To be noted: at 0.1 µM.
Test [9] shares this target. To be noted: at 1 µM.
For test [10], the target named is Mitogen-activated protein kinase 3 (Homo sapiens) (UniProt P27361). To be noted: at 0.1 µM.
The target is the same in test [11]. To be noted: at 1 µM.
In test [12] the target is SRSF protein kinase 3 (Homo sapiens) (UniProt Q9UPE1). The conditions noted are these: at 0.1 µM.
Test [13] shares this target. To be noted: at 1 µM.
Test [14] has as its target Mitogen-activated protein kinase 14 (Homo sapiens) (UniProt Q16539). The conditions noted are these: at 0.1 µM.
Test [15] shares this target. The conditions noted are these: at 1 µM.
Test [16] concerns the target Mitogen-activated protein kinase 11 (Homo sapiens) (UniProt Q15759). The conditions noted are these: at 0.1 µM.
The target is the same in test [17]. The conditions noted are these: at 1 µM.
For test [18], the target named is T2, Mitogen-activated protein kinase 13 (Homo sapiens) (UniProt O15264).
T2 sequence (whole entry): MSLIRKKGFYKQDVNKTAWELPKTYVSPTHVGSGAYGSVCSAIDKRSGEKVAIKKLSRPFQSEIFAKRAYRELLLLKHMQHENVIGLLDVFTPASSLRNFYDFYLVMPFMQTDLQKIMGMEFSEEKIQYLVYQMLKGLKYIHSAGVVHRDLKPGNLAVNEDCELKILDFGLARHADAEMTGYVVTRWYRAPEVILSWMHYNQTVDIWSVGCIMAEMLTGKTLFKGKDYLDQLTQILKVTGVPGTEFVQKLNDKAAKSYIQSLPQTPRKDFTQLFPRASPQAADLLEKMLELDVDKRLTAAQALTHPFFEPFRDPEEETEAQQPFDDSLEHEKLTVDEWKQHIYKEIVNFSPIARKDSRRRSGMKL
To be noted: at 0.1 µM.

For test [19], the target named is T2, Mitogen-activated protein kinase 13 (Homo sapiens). The conditions noted are these: at 1 µM.
Test [20] concerns the target T3, Mitogen-activated protein kinase 12 (Homo sapiens) (UniProt P53778).
T3 sequence (whole entry): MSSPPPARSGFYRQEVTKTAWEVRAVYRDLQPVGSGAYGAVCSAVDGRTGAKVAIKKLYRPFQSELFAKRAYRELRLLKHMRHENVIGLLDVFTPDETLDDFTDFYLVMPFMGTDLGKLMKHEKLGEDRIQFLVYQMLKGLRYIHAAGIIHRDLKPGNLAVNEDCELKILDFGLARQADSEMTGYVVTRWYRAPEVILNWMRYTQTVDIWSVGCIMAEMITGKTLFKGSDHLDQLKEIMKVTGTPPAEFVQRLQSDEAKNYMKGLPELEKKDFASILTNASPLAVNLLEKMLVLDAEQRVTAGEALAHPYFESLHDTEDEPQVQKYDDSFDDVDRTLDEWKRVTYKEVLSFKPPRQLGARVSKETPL
The conditions noted are these: at 0.1 µM.

Sequence of Mitogen-activated protein kinase 1 (Homo sapiens) (P28482 whole entry): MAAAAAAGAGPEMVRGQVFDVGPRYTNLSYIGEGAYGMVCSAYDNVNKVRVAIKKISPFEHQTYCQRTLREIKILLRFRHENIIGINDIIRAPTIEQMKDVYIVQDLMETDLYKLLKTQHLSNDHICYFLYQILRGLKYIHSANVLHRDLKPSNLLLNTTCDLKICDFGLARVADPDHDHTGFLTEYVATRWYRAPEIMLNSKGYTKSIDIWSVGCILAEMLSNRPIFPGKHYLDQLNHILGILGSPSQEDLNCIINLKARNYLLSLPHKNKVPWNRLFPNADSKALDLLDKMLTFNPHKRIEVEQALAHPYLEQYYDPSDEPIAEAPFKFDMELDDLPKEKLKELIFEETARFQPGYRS
Sequence of Mitogen-activated protein kinase 3 (Homo sapiens) (P27361 whole entry): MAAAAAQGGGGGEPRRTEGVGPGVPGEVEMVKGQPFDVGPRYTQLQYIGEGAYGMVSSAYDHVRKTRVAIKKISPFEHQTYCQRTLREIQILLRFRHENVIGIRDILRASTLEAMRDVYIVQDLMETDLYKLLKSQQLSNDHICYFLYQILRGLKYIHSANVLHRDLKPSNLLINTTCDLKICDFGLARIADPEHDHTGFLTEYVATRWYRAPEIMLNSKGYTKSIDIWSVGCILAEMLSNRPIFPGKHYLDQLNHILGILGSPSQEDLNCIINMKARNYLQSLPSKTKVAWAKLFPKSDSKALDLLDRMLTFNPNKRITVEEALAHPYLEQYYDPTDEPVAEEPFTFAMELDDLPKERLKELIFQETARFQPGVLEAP
Sequence of Mitogen-activated protein kinase 9 (Homo sapiens) (P45984 whole entry, looked up): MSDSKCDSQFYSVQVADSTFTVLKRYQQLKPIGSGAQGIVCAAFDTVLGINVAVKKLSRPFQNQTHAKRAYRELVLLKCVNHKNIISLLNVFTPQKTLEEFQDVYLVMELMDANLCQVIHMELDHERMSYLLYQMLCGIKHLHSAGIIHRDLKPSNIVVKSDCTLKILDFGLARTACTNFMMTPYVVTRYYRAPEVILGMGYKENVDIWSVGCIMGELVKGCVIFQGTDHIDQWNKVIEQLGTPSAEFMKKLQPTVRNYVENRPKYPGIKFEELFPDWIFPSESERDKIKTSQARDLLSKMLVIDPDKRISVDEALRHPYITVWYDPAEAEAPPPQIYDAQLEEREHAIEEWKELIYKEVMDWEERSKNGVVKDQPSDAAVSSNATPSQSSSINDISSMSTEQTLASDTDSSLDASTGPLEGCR
Sequence of SRSF protein kinase 3 (Homo sapiens) (Q9UPE1 whole entry): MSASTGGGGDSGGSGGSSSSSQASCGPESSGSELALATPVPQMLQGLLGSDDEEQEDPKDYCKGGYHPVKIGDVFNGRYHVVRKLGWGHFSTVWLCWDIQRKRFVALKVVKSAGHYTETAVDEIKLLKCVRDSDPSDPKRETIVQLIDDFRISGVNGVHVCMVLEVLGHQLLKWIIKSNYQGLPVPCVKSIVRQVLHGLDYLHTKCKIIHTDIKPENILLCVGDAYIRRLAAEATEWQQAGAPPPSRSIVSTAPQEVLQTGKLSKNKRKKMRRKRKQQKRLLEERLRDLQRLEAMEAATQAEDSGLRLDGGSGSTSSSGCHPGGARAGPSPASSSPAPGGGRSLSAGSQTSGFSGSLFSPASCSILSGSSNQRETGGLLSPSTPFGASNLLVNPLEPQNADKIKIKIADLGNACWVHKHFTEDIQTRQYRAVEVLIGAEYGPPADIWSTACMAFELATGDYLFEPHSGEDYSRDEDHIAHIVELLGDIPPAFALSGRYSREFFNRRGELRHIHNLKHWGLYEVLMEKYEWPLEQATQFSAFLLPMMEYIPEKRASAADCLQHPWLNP
Sequence of Homeodomain-interacting protein kinase 1 (Homo sapiens) (Q86Z02 whole entry, looked up): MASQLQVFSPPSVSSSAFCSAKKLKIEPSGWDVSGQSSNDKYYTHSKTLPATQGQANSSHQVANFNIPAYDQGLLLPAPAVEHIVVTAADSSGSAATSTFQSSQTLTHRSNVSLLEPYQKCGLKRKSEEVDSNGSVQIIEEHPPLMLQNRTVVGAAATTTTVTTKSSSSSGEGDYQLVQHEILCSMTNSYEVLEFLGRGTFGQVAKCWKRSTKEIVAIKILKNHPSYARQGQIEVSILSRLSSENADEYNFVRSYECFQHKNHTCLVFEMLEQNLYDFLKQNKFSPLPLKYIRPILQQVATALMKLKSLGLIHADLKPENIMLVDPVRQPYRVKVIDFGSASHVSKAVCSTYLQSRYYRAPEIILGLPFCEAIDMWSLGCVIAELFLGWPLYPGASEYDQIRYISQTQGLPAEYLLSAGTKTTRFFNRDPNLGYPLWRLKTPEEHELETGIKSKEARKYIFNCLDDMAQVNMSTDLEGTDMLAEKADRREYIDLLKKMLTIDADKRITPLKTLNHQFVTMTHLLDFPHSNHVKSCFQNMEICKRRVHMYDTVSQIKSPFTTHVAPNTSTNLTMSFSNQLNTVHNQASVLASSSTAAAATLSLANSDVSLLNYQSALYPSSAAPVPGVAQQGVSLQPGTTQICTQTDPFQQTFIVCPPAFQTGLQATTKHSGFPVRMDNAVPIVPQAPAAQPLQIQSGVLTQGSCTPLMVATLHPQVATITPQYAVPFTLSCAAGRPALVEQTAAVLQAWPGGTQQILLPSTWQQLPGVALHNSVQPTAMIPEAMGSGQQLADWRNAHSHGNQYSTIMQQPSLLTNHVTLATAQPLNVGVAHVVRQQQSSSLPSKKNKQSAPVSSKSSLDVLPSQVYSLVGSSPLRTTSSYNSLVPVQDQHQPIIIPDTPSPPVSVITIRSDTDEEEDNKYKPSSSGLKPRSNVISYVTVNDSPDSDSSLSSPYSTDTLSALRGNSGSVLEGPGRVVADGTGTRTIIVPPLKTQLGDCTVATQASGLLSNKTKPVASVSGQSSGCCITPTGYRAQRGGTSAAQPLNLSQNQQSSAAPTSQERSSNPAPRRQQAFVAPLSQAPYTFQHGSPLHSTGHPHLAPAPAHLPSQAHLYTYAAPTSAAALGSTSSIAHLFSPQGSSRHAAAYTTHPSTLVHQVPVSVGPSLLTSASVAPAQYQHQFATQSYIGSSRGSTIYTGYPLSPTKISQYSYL
Sequence of Glycogen synthase kinase-3 beta (Homo sapiens) (P49841 whole entry, looked up): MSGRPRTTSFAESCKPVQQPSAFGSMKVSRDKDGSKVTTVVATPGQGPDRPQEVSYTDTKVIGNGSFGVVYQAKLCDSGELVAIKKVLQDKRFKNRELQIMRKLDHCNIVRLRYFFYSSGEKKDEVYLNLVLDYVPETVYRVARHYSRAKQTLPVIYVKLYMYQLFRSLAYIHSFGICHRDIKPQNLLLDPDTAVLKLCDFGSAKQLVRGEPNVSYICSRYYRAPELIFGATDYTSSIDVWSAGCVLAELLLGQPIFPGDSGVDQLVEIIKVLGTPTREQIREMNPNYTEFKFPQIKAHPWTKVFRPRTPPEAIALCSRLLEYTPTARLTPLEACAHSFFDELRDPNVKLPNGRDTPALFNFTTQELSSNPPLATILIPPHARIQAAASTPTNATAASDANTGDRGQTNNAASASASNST
Sequence of Mitogen-activated protein kinase 11 (Homo sapiens) (Q15759 whole entry): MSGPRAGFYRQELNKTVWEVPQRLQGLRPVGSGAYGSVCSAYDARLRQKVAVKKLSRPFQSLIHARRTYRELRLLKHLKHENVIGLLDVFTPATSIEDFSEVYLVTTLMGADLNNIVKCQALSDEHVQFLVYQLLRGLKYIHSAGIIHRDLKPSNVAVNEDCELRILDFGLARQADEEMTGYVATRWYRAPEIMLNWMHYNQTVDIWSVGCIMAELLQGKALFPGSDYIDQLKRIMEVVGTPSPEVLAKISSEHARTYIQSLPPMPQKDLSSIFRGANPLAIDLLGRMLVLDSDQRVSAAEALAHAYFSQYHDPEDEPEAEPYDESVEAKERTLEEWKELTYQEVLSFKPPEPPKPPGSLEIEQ
Sequence of Mitogen-activated protein kinase 14 (Homo sapiens) (Q16539 whole entry): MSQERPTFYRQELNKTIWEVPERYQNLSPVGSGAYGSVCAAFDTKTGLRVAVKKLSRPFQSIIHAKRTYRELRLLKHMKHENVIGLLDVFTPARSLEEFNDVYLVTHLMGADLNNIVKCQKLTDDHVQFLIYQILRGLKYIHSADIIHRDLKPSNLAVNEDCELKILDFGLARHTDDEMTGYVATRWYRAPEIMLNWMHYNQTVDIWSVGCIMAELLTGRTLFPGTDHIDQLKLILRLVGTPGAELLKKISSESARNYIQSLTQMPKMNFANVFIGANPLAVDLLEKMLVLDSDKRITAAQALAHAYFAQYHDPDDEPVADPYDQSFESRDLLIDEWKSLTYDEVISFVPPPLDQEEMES

In the case of `CC(C)c1ccc(-c2cc(-c3c[nH]nc3-c3ccccn3)ccn2)cc1`, the inhibition in [1] is 3.51%; in test [2], -2.26%; in test [3], 0.99%; in test [4] it was 0.13%; in test [5], 3.76%; in test [6], 0.51%. Besides, the inhibition is 2.5% in test [7]; -0.73% in test [8]; 2.22% in test [9]; 0.86% in [10]; -2.17% in test [11]; -1.14% in test [12]. Besides, the inhibition in test [13] amounted to 0.11%; in test [14] it was 5.48%; in [15], 15.8%; in test [16] it was 1.06%; in test [17], 8.12%; in [18] it was 5.51%. Further, the inhibition in [19] was determined as 0.87%; in test [20], 0.13%.

In the case of `COc1ccc2ncn(-c3cc(O[C@H](C)c4ccccc4C(F)(F)F)c(C(N)=O)s3)c2c1`, the inhibition is 4.75% in [1]; -2.12% in test [2]; 2.1% in test [3]; -0.89% in test [4]; 3.28% in test [5]; 0.32% in [6]. The inhibition in [7] is -1.29%; in test [8], -1.88%; in test [9], -0.49%; in [10] it was -0.86%; in test [11], 0.26%; in [12], -1.14%. The inhibition in test [13] was -0.79%; in test [14], -5.71%; in test [15], 0.3%; in [16] it was -0.35%; in [17], 0.3%; in test [18], -0.27%. In addition, the results for the inhibition in test [19] and in test [20] were -1.08% and 0.21%, respectively.

With `COc1cccc(Nc2nccc(-c3cnn4ncccc34)n2)c1`, the inhibition in test [1] was 79%; in [2] it was 88.9%; in [3], 92.6%; in test [4] it was 56.4%; in test [5] it was 87.3%; in [6] it was 9.47%. Further, the inhibition in test [7] is 46.2%; in test [8], 2.75%; in [9], 26.5%; in test [10], 1.68%; in test [11], 13.1%; in test [12] it was -0.05%. The inhibition in test [13] came out at 0.66%; in test [14], 5.7%; in test [15], 9.35%; in test [16], 4.7%; in test [17], 7.72%; in test [18] it was 5%. The inhibition in test [19] is 15.2%; in test [20], 1.36%.

`NS(=O)(=O)c1ccc(N/N=C2\C(=O)Nc3ccc(C(=O)NCc4ccncc4)cc32)cc1`: the inhibition in test [1] stood at 77.1%; in [2], 10.9%; in test [3] it was 42.5%; in test [4], 12.2%; in test [5], 45.9%; in test [6], 2.55%. The inhibition is 8.96% in test [7]; 14.9% in test [8]; 55.3% in [9]; 5.64% in test [10]; 26.3% in [11]; -1.39% in [12]. Also, the inhibition in [13] turned out to be 2.17%; in [14] it was 6.35%; in test [15] it was 6.05%; in test [16], 4.53%; in test [17], 9.75%; in [18], 1.65%. Further, the values for the inhibition in test [19] and in test [20] were 4.79% and -1.11%, respectively.

With `CS(=O)(=O)Nc1ccc(-c2ccc3c(NC(=O)C4CC4)n[nH]c3c2)cc1`, the inhibition is 5.37% in [1]; -0.91% in [2]; 5.67% in [3]; 0.27% in [4]; 5.43% in [5]; 2.01% in test [6]. For the same molecule, the inhibition worked out at 3.22% in test [7]; 4.95% in test [8]; 1.75% in test [9]; 2.3% in test [10]; 3.17% in test [11]; 1.14% in [12]. Besides, the inhibition was -1.76% in test [13]; 2.35% in [14]; 7.21% in test [15]; 1.53% in [16]; 0.3% in test [17]; 3.39% in test [18]. Besides, the inhibition in test [19] stood at 4.07%; in test [20] it was 1.3%.

For `N#Cc1cccc(Nc2ncc(-c3ccccc3)o2)c1`, the inhibition in test [1] was determined as 16.9%; in [2] it was 3.5%; in test [3], 20.2%; in test [4], 6.92%; in test [5] it was 36.4%; in test [6] it was 1.32%. For the same molecule, the inhibition in test [7] was 2.85%; in [8], 1.39%; in test [9], 3.01%; in test [10], 2.87%; in test [11], 4.14%; in test [12] it was -0.78%. For the same molecule, the inhibition in test [13] is 0.7%; in [14] it was 2.24%; in [15], 3.69%; in [16], 1.51%; in test [17] it was 5.93%; in test [18] it was -0.16%. The inhibition was 2.33% in test [19] and 3.74% in test [20].

As for `COC(=O)Nc1nc2ccc(Oc3ccc(NC(=O)Nc4cc(C(F)(F)F)ccc4F)cc3)cc2s1`, the inhibition in test [1] was 5.68%; in test [2], -1.19%; in test [3], 0.81%; in test [4] it was 6.92%; in test [5], 33.5%; in test [6] it was -0.14%. Besides, the inhibition in [7] is 3.25%; in test [8], -1.09%; in [9], 0.7%; in test [10], 0.14%; in test [11] it was -0.75%; in test [12] it was 0.81%. Further, the inhibition in [13] is 9.68%; in test [14], 18.9%; in [15], 63.7%; in test [16], 7.18%; in test [17], 51.5%; in test [18], 0.05%. Further, the inhibition is 0.18% in test [19] and 0.98% in [20].
